# Key:
# Conditions in all cases: concentration: 1 μM, replicates: in singlicate; n = 1
# [1] = system: NEK7
# [2] = system: NEK9
# [3] = system: T1, NIK
# T1 construct: gene MAP3K14
# [4] = system: T2, NIM1
# T2 construct: gene MGC42105
# [5] = system: NLK
# [6] = system: T3, OSR1
# T3 construct: gene OXSR1
# [7] = system: PAK1
# [8] = system: PAK2
# [9] = system: PAK3
# [10] = system: PAK4
# 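Note: KINOMEscan kinase panel screen.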
Compound,%Inh [1] [%],%Inh [2] [%],%Inh [3] [%],%Inh [4] [%],%Inh [5] [%],%Inh [6] [%],%Inh [7] [%],%Inh [8] [%],%Inh [9] [%],%Inh [10] [%]
Cc1cccc(-c2cc(Nc3ccncc3)c3ccccc3n2)n1 [GSK223675],0,8,14,0,10,6,6,2,0,0
Cc1cccc(-c2nc(-c3ccc(S(C)(=O)=O)cc3)sc2-c2ccnc(NCCc3ccccc3)c2)c1,0,0,0,0,11,0,18,20,0,1
O=C(O)COc1ncnc2cc(-c3ccc4[nH]ncc4c3)sc12,5,0,0,26,0,34,5,3,3,0
Cc1cc(-c2ccc3c(c2)CC[C@@H](N[C@@H](C)c2ccccc2)C3)cnc1N.Cl [GW412617],9,0,77,22,0,8,0,16,0,36
Cl.O=C(Nc1cccc(-c2nn3ncccc3c2-c2ccnc(Nc3cccnc3)n2)c1)c1c(F)cccc1F [GSK312879],7,0,24,11,15,23,15,19,9,0
Cc1cccc(-c2nc(Nc3cccc(C(N)=O)c3)c3ccccc3n2)n1 [GW876019],0,15,0,0,0,0,16,21,49,17
COc1ccccc1-c1ccc2c(NC(=O)C3CC3)n[nH]c2n1 [SB-711239],6,5,0,19,15,64,5,0,7,12
Cc1ccc(-c2cc(-c3c[nH]nc3-c3ccccn3)ccn2)cc1 [GW684088],0,0,47,17,22,5,14,18,0,19
Nc1ncnc2[nH]c(-c3ccccc3)nc12 [AH5015],7,1,50,21,0,17,30,48,100,0
Cc1cccc(-c2nc(Nc3ccc4[nH]ncc4c3)c3ccccc3n2)n1 [GW857175],5,0,11,30,1,25,0,2,0,6
CS(=O)(=O)c1ccc(-c2nc3n(c2-c2ccncc2)CCC3)cc1 [SKF-105942],0,0,3,17,0,0,19,26,0,0
NC(=O)c1nnc2ccccc2c1N,0,0,69,14,2,31,0,7,5,0
Cc1ccccc1-n1cnc2c(N)ncnc21 [SKF-97510],12,0,0,0,15,0,15,11,25,0
CCCc1ccc(S(=O)(=O)NC2CCN(c3ccnc(Nc4ccc(F)cc4)n3)C2)cc1 (centres unmarked) [GSK1379715],0,0,23,18,0,17,0,2,3,0
COc1cc2ncn(-c3cc(OCC4CCCO4)c(C(N)=O)s3)c2cc1OC (centres unmarked) [GSK204607],0,0,19,23,15,0,0,0,9,0
Cl.NC(=O)c1cccc(Nc2nccc(Nc3ccc(Oc4cccc(Cl)c4)c(Cl)c3)n2)c1 [GW659008],16,3,27,29,21,8,9,9,33,0
CN(C)CCN(C)C(=O)c1cc(-c2ccncc2)c(-c2ccc(Cl)c(O)c2)o1.Cl.Cl [SB-710397],0,0,16,35,76,4,6,0,16,0
O=C(Nc1n[nH]c2cc(-c3cccc(F)c3F)ccc12)C1CC1 [SB-733894],7,0,0,0,72,0,3,41,2,12

Compound,%Inh [1] [%],%Inh [2] [%],%Inh [3] [%],%Inh [4] [%],%Inh [5] [%],%Inh [6] [%],%Inh [7] [%],%Inh [8] [%],%Inh [9] [%],%Inh [10] [%]
Fc1cccc(COc2nnc(-c3ccc4c(c3)CCO4)o2)c1,19,3,0,0,6,0,27,55,16,15
Cn1ccc2ncnc(Oc3ccc(Nc4nc5ccccc5[nH]4)cc3)c21,0,0,0,0,4,0,14,0,0,0
Cc1nnc(-c2ccc3occ(-c4ccc(S(C)=O)cc4)c3c2)[nH]1 (centres unmarked),22,25,0,0,17,6,28,36,17,8
COc1ccc(Nc2nccc(NCCNC(=O)Nc3ccccc3F)n2)cc1 [GSK1379901],0,0,9,9,7,8,0,0,0,0
CN1C(=O)C(Nc2ccc(Cl)c(C(=O)O)c2)=C(c2ccc(Cl)cc2)C1=O [SB-404290],15,10,0,9,17,13,0,18,22,0
Cl.c1ccc(-c2n[nH]cc2-c2ccnc(-c3ccc(CN4CCOCC4)cc3)c2)nc1 [GW776245],0,0,0,0,0,0,6,14,10,16
Cc1c(Cn2ccn3c(=O)cc(N4CCOCC4)nc23)cccc1C(F)(F)F [GSK2289044],4,20,0,7,27,8,16,8,13,0
CC1=C(C(=O)Nc2cc3cn[nH]c3cc2F)C(c2ccc(C(F)(F)F)cc2)CC(=O)N1 (centres unmarked) [GSK429286],0,0,27,12,13,18,0,4,45,0
COC(=O)c1c(-c2ccccc2)c2cc(OC)ccc2c(=O)n1Cc1ccccc1,0,7,0,0,0,0,31,27,44,9
COc1ccc(Nc2nccc(-c3cccc(NC(=O)c4cc5cc(F)ccc5[nH]4)c3)n2)cc1 [GSK1229782],0,21,50,13,9,18,36,35,13,22
Cc1ccc(C(=O)Nc2ccc(Nc3ccnc4cc(-c5ccccn5)ccc34)cc2O)cc1.Cl [GW440146],0,52,11,15,22,1,12,15,14,0
Cn1ccc2ncnc(Oc3cccc(C(=O)Nc4ccccc4)c3)c21,0,0,0,0,4,0,0,0,9,21
O=C(Nc1ccccc1)Nc1cccc(Oc2ccc3nccn3n2)c1,0,36,7,19,22,0,0,0,0,0
CC(C)(C)c1ccc(C(=O)Nc2cn3cc(-c4cccnc4)ccc3n2)cc1,4,0,20,22,1,0,36,36,51,24
Clc1cc(Cl)cc(Nc2ccnc(Nc3cc(Cl)cc(Cl)c3)n2)c1 [GSK175726],0,7,0,0,17,0,12,0,0,6
COc1ccccc1CNC(=O)c1cc(C(=O)c2ccccc2C)c[nH]1 [GSK364507],6,15,12,16,40,8,6,1,0,0
Cc1c(O)cccc1Nc1ccnc2ccc(C(F)(F)F)cc12.Cl [GW466413],0,0,22,17,0,0,0,0,1,0

# From publication PMC5540273 (PLoS ONE, 2017)
